The list is not random: actives were taken first. Their share in the collection is about 4.7%.
eIF4H FP inh = inhibitors of RNA binding by human eIF4H; inhibition, % at 35 µM; actives 0.94% (n = 290,000); eIF4H fluorescence polarization binding assay; Q15056;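 further: calls also rest on retests at 20 µM and on dose response follow-up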
SUMO HTRF inh = blocks human SUMOylation mediated by UBC9. P63279. HTRF SUMOylation assay, SAE1/SAE2 + UBC9, in vitro. inhibition, % at 35 µM. actives 0.36% (n = 290,000); in the data active means inhibition above about 50%, passing the limit was not always enough; inconclusive means no clear call, values can overlap the other calls
Target sequence (P63279 whole entry, looked up): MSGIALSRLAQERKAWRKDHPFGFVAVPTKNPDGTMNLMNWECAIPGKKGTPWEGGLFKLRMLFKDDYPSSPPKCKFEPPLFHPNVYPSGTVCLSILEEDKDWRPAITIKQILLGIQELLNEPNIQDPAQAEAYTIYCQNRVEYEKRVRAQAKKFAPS
MLLE-PAM2 inh = inhibitors of microRNA-mediated deadenylation, human PABP1 MLLE binding; P11940; GST-MLLE / FITC-PAM2 fluorescence polarization; inhibition, % at 20 µM; actives 0.36% (n = 360,000); in the data active means inhibition above about 35%, passing the limit was not always enough
PABP polyA inh = PABP-poly(A) binding inhibition; inhibition, % at 35 µM; PABP-poly(A) RNA binding, fluorescence polarization; actives 1% (n = 290,000);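 further: calls also rest on retests at 20 µM and on dose response follow-up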
ALR inh = blocks human ALR sulfhydryl oxidase activity; P55789; purified ALR, DTT oxidation, H2O2 HRP-luminol luminescence; inhibition, % (concentration not given with the values); actives 3.8% (n = 290,000); AID 485317;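 active means mean replicate inhibition above about 79%, with every replicate also reaching it, limit read from the data; inconclusive means only one of the two criteria met; inactive means mean below limit and not every replicate reaching it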
Target sequence (P55789 whole entry, looked up): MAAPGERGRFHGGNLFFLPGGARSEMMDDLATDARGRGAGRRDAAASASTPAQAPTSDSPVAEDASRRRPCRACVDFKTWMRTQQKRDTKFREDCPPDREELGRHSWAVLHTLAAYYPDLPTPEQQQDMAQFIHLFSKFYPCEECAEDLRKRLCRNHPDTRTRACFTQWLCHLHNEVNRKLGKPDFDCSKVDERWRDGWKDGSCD
Efflux pump inh = antifungal efflux pump inhibition, Nile Red retention; S. cerevisiae Candida pump triplex; inhibition, % at 10 µM; actives 0.44% (n = 330,000); AID 485275;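 active means plate passing quality check with inhibition over a set limit, or well fluorescence over plate mean plus 4 SD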;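 further: Nile Red retained in pooled yeast measured as flow cytometry median fluorescence; higher means more Nile Red kept so more efflux inhibition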
Large screens that a line does not name were inactive. Unless noted, how the calls were made is not given here.

O=C(CSc1ccccc1F)Nc1ccc2c(c1)OCO2	none (no result: eIF4H FP inh, SUMO HTRF inh, PABP polyA inh)
CC1=C(C(=O)OCCCBr)C(c2ccc3c(c2)OCO3)NC(=O)N1 (stereo not given)	none
COc1ccc(/C=C/C(=O)NC(=S)NNC(=O)c2ccco2)cc1	ALR inh 86
CC(=O)Nc1cccc(-c2ccnc3c2CC(C(=O)Nc2ccccc2)O3)c1 (stereo not given)	none (no result: eIF4H FP inh, SUMO HTRF inh, PABP polyA inh, ALR inh, Efflux pump inh)
CC(NC(=O)C1CCN(S(=O)(=O)c2ccc(Br)s2)CC1)c1ccccc1 (stereo not given)	none
O=C(CNc1cccc([N+](=O)[O-])c1)N/N=C/c1ccc([N+](=O)[O-])o1	none
CC(=O)COC(=O)C1=NN(c2ccccc2)C(=O)CC1	none
O=C(N/N=C\c1c(O)ccc2ccccc12)c1ccc(S(=O)(=O)N2CCCCC2)cc1	eIF4H FP inh 64, PABP polyA inh 54
Nc1ccc(O)cc1C(=O)OCC(=O)C12CC3CC(CC(C3)C1)C2	eIF4H FP inh 68, PABP polyA inh 52 (no result: ALR inh)
O=C(CN1C(=O)NC(Cc2ccccc2)C1=O)Nc1ccc(F)c(Cl)c1 (stereo not given)	none (no result: eIF4H FP inh, SUMO HTRF inh, PABP polyA inh)
NC(=S)c1cc2ccc(O)cc2oc1=O	none (no result: ALR inh, Efflux pump inh)
COc1ccc(CNc2nc3ccccc3n2CCN2CCOCC2)cc1	ALR inh 94
CNC(=O)COC(=O)/C=C/c1nc2ccccc2s1	none (no result: ALR inh)
O=C(NC(=S)Nc1ccc2c(c1)C(=O)c1ccccc1C2=O)c1ccc(F)cc1	PABP polyA inh 10 (no result: MLLE-PAM2 inh)
O=C(COc1ccccc1)NCc1ccco1	none (no result: eIF4H FP inh, SUMO HTRF inh, PABP polyA inh, ALR inh, Efflux pump inh)
CCc1c(O)nc(SCC(=O)Nc2ccc(Br)cc2)n(-c2ccc(C)cc2)c1=O	ALR inh 96.0
O=C1c2c(O)ccc(O)c2C(=O)c2c(NCCNCCO)ccc(NCCNCCO)c21	ALR inh 99.8 (no result: eIF4H FP inh, SUMO HTRF inh, PABP polyA inh)
CCCCC(=O)Nc1nnc(CCc2ccccc2)s1	none
Cc1cccc(NC(=S)NNC(=O)CCn2nc(C)c([N+](=O)[O-])c2C)c1	none
O=C(CSc1nnc(-c2ccco2)o1)c1ccc(F)c(F)c1	none
O=C(N/N=C/c1ccccn1)c1ccc(N/N=C/c2ccccn2)cc1	ALR inh 99
Cn1c(C(=O)N[C@@H](C(=O)O)c2ccccc2)cc2cc(Cl)ccc21	PABP polyA inh 38.8
CNc1cc(C)nc(N2CCOCC2)n1	eIF4H FP inh 91.9 (no result: ALR inh)
Oc1ccc(N2CCN(C(c3cccs3)c3nnnn3CCc3ccccc3)CC2)cc1 (stereo not given)	ALR inh 96
CC(C)N1CC2=C(OC(N)=C(C#N)C2c2cccnc2)/C(=C/c2cccnc2)C1 (stereo not given)	eIF4H FP inh 88, PABP polyA inh 92
CCC(=O)NC(=S)Nc1cc(C(=O)O)ccc1OC	none
CC(C)(C)c1nc(SCC(=O)Nc2ccc(N3CCOCC3)cc2)c2ccccc2n1	ALR inh 98
Cc1cccc(NC(=O)CSc2nc3ccc(N4C(=O)c5ccccc5C4=O)cc3s2)c1C	none
Cc1c(NC(=O)CC(C)C)c(=O)n(-c2ccccc2)n1C	PABP polyA inh 79.3
CC(C)(C)c1cc(NS(=O)(=O)c2ccc(Br)s2)no1	none
CCCS(=O)(=O)c1ccc(COC(=O)c2cccc(NC(=O)C(C)C)c2)cc1	eIF4H FP inh active, PABP polyA inh 54
CCN(CC(=O)Nc1cccc(OC)c1)c1ncnc2sc(C)c(C)c12	ALR inh 87
CCc1c(O)nc(SCC(=O)Nc2cc(C)on2)n(-c2ccccc2)c1=O	ALR inh 96.9
COc1ccc(CNC(=O)C[C@H]2C[C@H](C(=O)N3CCCCC3)[C@@]3(CCc4ccccc4)c4[nH]c5ccc(Cl)cc5c4CCN3C2=O)cc1OC	none (no result: eIF4H FP inh, SUMO HTRF inh, PABP polyA inh, ALR inh)
COc1cc(/C=C2/SC(=S)N(c3c(C)n(C)n(-c4ccccc4)c3=O)C2=O)ccc1O	ALR inh 90
O=C(O)c1ccc2c(c1)CCC2	eIF4H FP inh 3.3, PABP polyA inh 54
O=C(O)c1ccc(NS(=O)(=O)c2ccc3c(c2)C2C=CCC2C(c2ccccc2F)N3)cc1 (stereo not given)	PABP polyA inh 81 (no result: SUMO HTRF inh, ALR inh, Efflux pump inh)
Cc1ccc(S(=O)(=O)CCSc2n[nH]c(=O)n2-c2ccccc2)cc1	none
CCCCOC(=O)Nc1ccc(N2CCCCC2)cc1	ALR inh 78
O=C(O)C1Nc2c(cccc2C(F)(F)F)C2C=CCC12 (stereo not given)	eIF4H FP inh 80, PABP polyA inh 61 (no result: MLLE-PAM2 inh)
O=c1[nH]n(Cc2ccccc2)c2ccccc12	ALR inh 98.6
COc1ccc(S(=O)(=O)Cc2ccc(C(=O)N3CCN(c4ccccc4)CC3)o2)cc1	ALR inh 88.5
Cc1ccc(CN2CCN(/N=C/c3ccc(C(=O)O)cc3)CC2)cc1	eIF4H FP inh 85
CCC(Oc1ccccc1)C(=O)Nc1ncc([N+](=O)[O-])s1 (stereo not given)	ALR inh 97
Cc1cc(Sc2ncnc(N)c2[N+](=O)[O-])ncn1	MLLE-PAM2 inh 45.9
CCN(CC)c1ccc(/C=C/c2nc3ccccc3s2)cc1	eIF4H FP inh inconclusive, PABP polyA inh inconclusive, Efflux pump inh 1.0 (no result: MLLE-PAM2 inh)
COC1C(O)C(O)C(O)C(O)C1O (stereo not given)	none (no result: eIF4H FP inh, SUMO HTRF inh, PABP polyA inh, ALR inh, Efflux pump inh)
Cc1cc(C(=O)NNc2ccc(F)cc2)no1	ALR inh 98.8
CCc1c(O)nc(SCC(=O)Nc2ccc(C)cc2)n(C2CCCCC2)c1=O	ALR inh 98.5
CC#CCCCC(=O)Nc1cccc(C(=O)O)c1	ALR inh 89.9
O=C(COC(=O)Cc1ccc(S(=O)(=O)N2CCOCC2)s1)Nc1ccccc1Cl	none (no result: eIF4H FP inh, SUMO HTRF inh, PABP polyA inh)
COc1cccc(C(=O)OCC(=O)c2c[nH]c3ccccc23)c1O	none
CCC1CCCCN1CCCNC(=O)CCC(=O)N1CC(C)Oc2ccccc21 (stereo not given)	none
Cc1ccc(/C=N/NC(=O)c2cc(-c3ccncc3)nc3ccccc23)o1	none (no result: ALR inh, Efflux pump inh)
CCOC(=O)CSc1c(-c2ccccc2)c2cc(Cl)ccc2[nH]c1=O	eIF4H FP inh active
COc1ccc(CCNC(=O)c2cc3c(=O)n4ccccc4nc3n(Cc3ccco3)c2=N)cc1OC	eIF4H FP inh 87
O=C1CN(S(=O)(=O)c2cc(C(F)(F)F)ccc2Cl)CCN1	none (no result: eIF4H FP inh, SUMO HTRF inh, PABP polyA inh, ALR inh)
COc1ccc(Nc2c3ccccc3nc3ccccc23)cc1	ALR inh 100
COc1cc(/C=C(\C#N)C(=O)NCC2CCCO2)ccc1OCC(N)=O (stereo not given)	ALR inh 95
CCOC(=O)c1c(C)c(C(=O)Nc2ccc(N(C)C)cc2)c(C)n1CC	ALR inh 99
CCC(=O)c1ccc(NC(C)=O)cc1O	eIF4H FP inh 76.9, PABP polyA inh 50.6
Cc1cc(NC(=O)CSc2nc(-c3ccccc3)c(C#N)c(=O)[nH]2)no1	none (no result: ALR inh)
N#Cc1ccc(OCc2c(-c3ccccc3)nnn2CC(=O)O)cc1	none (no result: eIF4H FP inh, SUMO HTRF inh, PABP polyA inh, ALR inh, Efflux pump inh)
CC(Oc1ccc(Br)cc1)C(=O)Nc1ccc(N2CCOCC2)cc1N1CCOCC1 (stereo not given)	none (no result: eIF4H FP inh, SUMO HTRF inh, PABP polyA inh)

Source: PubChem BioAssay (several laboratories)
